The assay concerns Vero E6 infected with SARS-CoV-2. As to the kind of experiment: morphology score (similarity to uninfected cells); higher = more like uninfected cells. Particulars: 24 h.
In the case of `[N-]=[N+]=CC(=O)CC[C@H](N)C(=O)O` [6-diazo-5-oxo-L-norleucine] (10 µM), the morphology score is 0.196. Take `CC(C)N1Cc2cc(S(C)(=O)=O)ccc2N(CCN2CC=C(c3c[nH]c4cc(F)ccc34)CC2)S1(=O)=O` (10 µM): the morphology score was 0.178. Under `COc1cccc(-n2nc(C(=O)O)cc2-c2ccc(C3CCCCC3)c(Cl)c2)c1` (10 µM) stands 0.0895; under `CC[C@H](CC[C@@H](C)[C@H]1CC[C@H]2[C@@H]3CC=C4C[C@@H](O)CC[C@]4(C)[C@H]3CC[C@]12C)C(C)C` [beta-Sitosterol] (10 µM), 0.119; under `C[N+]1(CCCCC[N+]2(C)CCCC2)CCCC1` [pentolinium] (10 µM), -0.0223.

The compound `CCOC(=O)Nc1ccc(NCc2ccc(F)cc2)cc1N` [Retigabine] (10 µM) yielded a morphology score of 0.067. As for `CCCC(C)(COC(N)=O)COC(=O)NC(C)C` (centres undefined) (10 µM), the figure is -0.33. As for `CC1CCc2c(N3CCC(O)CC3)c(F)cc3c(=O)c(C(=O)O)cn1c23` (centres undefined) [nadifloxacin] (10 µM), the figure is -0.0037. On to `Clc1cccc(-c2nnnn2Cc2cccnc2)c1Cl` (10 µM), for which the morphology score worked out at 0.0426. For the compound `N[C@@H](Cc1cc(I)c(Oc2ccc(O)c(I)c2)c(I)c1)C(=O)O` [liothyronine] (10 µM), the morphology score was 0.106. For `CC(=O)Nc1nc2c(Oc3cc(-c4ccc(C(F)(F)F)cc4)ncn3)cccc2s1` (10 µM), the morphology score was determined as 0.163. As for `C/C1=C/C[C@@H](/C(C)=C/c2csc(C)n2)OC(=O)C[C@H](O)C(C)(C)C(=O)[C@H](C)[C@@H](O)[C@@H](C)CCC1` [epothilone-D] (0.833333 µM), the figure is -0.105; as for `CC(O)Cn1cnc2c1c(=O)n(C)c(=O)n2C` (centres undefined) [Proxyphylline] (10 µM), 0.074; as for `O=C(NCCN1CCN(c2ncccn2)CC1)C12CC3CC(CC(C3)C1)C2` [adatanserin] (10 µM), 0.159.

As to `O=C(Nc1cccc2cccnc12)c1ccc(N2C(=O)[C@@H]3[C@H](C2=O)[C@H]2C=C[C@@H]3C2)cc1` (10 µM), the morphology score is 0.00174. Under `Cc1ccccc1-n1c(Cn2nc(-c3cccc(O)c3)c3c(N)ncnc32)nc2cccc(C)c2c1=O` (10 µM) stands 0.0603; under `O=C(NC1CCN(CCc2c[nH]c3ccccc23)CC1)c1ccccc1` [indoramin] (10 µM), 0.105; under `COc1cc2c(cc1OC)[C@@]13CCN4CC5=CCO[C@H]6CC(=O)N2[C@H]1[C@H]6[C@H]5C[C@H]43` [brucine] (10 µM), 0.0385. As for `CN(C)CCCO[C@@H]1[C@H]2OC(C)(C)O[C@H]2O[C@@H]1[C@H](O)CO` [amiprilose] (10 µM), the figure is -0.0292. As for `Cc1[nH]cnc1-c1ccc(Cl)cc1` [lofemizole] (10 µM), the morphology score is -0.0942. Under `CNC(=O)CN1CCC(Oc2cc3c(Nc4cccc(Cl)c4F)ncnc3cc2OC)CC1` (0.833333 µM) stands -0.193. `N#Cc1ccc(C2CCCc3cncn32)cc1` (centres undefined) [fadrozole] (10 µM) returned a morphology score of 0.114. As for `CN1[C@@H]2C[C@@H](O)C[C@H]1[C@@H]1O[C@@H]12` [scopine] (10 µM), the figure is 0.146; as for `O=P(O)(O)C(O)(Cc1cccnc1)P(=O)(O)O` [risedronate] (10 µM), 0.123. As for `O=C(Nc1c(Cl)cncc1Cl)c1ccc(OC(F)F)c(OCC2CC2)c1` [roflumilast] (10 µM), the figure is 0.202; as for `COC[C@H](NC(=O)c1cnc(C)s1)C(=O)N[C@@H](COC)C(=O)N[C@@H](Cc1ccccc1)C(=O)[C@@]1(C)CO1` [oprozomib] (0.833333 µM), -0.312; as for `N[C@H]1CCN(O)C1=O` (10 µM), 0.0281. The compound `C[C@H](NC(=O)/C(C#N)=C/c1cccc(Br)n1)c1ccccc1` (0.833333 µM) showed a morphology score of -0.0278. In turn, `NC(=O)NCCN1CCN(c2cccc(C(F)(F)F)c2)CC1` [fluprazine] (10 µM) displayed a morphology score of 0.0715. As for `N#Cc1c(N)nc(SCc2csc(-c3ccc(Cl)cc3)n2)c(C#N)c1-c1ccc(OCCO)cc1` [capadenoson] (10 µM), the figure is -0.145; as for `Cn1nccc1Nc1nccc(-c2ccn([C@H](CO)c3ccc(Cl)c(F)c3)c(=O)c2)n1` (0.833333 µM), 0.0519.

As for `O=C(Nc1ccc(Cl)cc1)Nc1ccc(Cl)c(Cl)c1` [triclocarban] (10 µM), the morphology score amounted to 0.0739. As for `COc1ccc(-c2nc3cc(C4=NNC(=O)CC4C)ccc3[nH]2)cc1` (centres undefined) [pimobendan] (10 µM), the figure is 0.129; as for `COC(=O)C1=C(C)NC(C)=C(C(=O)OC/C=C/c2ccccc2)C1c1cccc([N+](=O)[O-])c1` (centres undefined) [pranidipine] (10 µM), -0.0636. Under `O=C(/C=C/c1cccc(S(=O)(=O)Nc2ccccc2)c1)NO` [belinostat] (10 µM) stands 0.0182. With `CC(C)N(CC[C@H](c1ccccc1)c1cc(CO)ccc1O)C(C)C` [5-hydroxymethyl-tolterodine] (10 µM), the morphology score amounted to 0.191. As for `CN1CCN(S(=O)(=O)c2ccc(-c3cnc(N)c(C(=O)Nc4cccnc4)n3)cc2)CC1` (0.833333 µM), the figure is 0.224; as for `CC1(C)CCC2=C(O1)c1ccccc1C(=O)C2=O` [beta-lapachone] (10 µM), 0.361. As for `COc1ccc(-c2oc3cc(OC)ccc3c2C(=O)c2ccc(C#N)cc2)cc1` (10 µM), the figure is 0.111.

The values above are taken from the supplement of paper PMC13380429.
